Experimental data as given in the supplement of paper PMC10849652.
Of roughly 8,800 targets only a part is listed; those with a hit were picked by preference. About 0.5% of all pairs of compound and target were hits. Unmarked numbers belong to inactive results.

Columns and labels:
Test in all cases: log2 fold change, soluble protein after heating vs DMSO (PISA); higher = thermal stabilisation; K562 lysate, 10 uM; active = over 0.2 and 3.5 SD of the protein, either way, in both replicates (recomputed)
alvocidib = compound: CN1CC[C@H](c2c(O)cc(O)c3c(=O)cc(-c4ccccc4Cl)oc23)[C@H](O)C1 [alvocidib]
Summary of the method: (§1)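 K562 pellets were dounce-homogenised in PBS pH 7.4 containing 1 mM MgCl2, and the crude extract, at 1 mg/mL protein, was exposed to 10 μM compound for 30 min. Aliquots were heated for 3 min across 48°C-58°C, pooled, brought to 0.5% NP-40 at 4°C and spun at 21,000xg for 90 min, with the supernatant taken as soluble protein. TMTpro 16plex LC-MS/MS with equalised channel sums quantified that protein. Values are log-two fold changes in thermal stability relative to solvent controls, taken from duplicates.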

Tubastatin A = compound: CN1CCc2c(c3ccccc3n2Cc2ccc(C(=O)NO)cc2)C1 [Tubastatin A]
Summary of the method: as §1

[1] = compound: CNC(=O)C1=CC=CC=C1NC2=NC(=NC=C2Cl)NC3=C(C=C(C=C3)N4CCOCC4)OC
Summary of the method: as §1

[2] = compound: CNc1nc(-c2ccc3c(N)n[nH]c3c2)cc(N2C[C@@H](C(=O)NC3CCCCC3)CC[C@H]2C)n1
Summary of the method: as §1

encorafenib = compound: COC(=O)N[C@@H](C)CNc1nccc(-c2cn(C(C)C)nc2-c2cc(Cl)cc(NS(C)(=O)=O)c2F)n1 [encorafenib]
Summary of the method: as §1

[3] = compound: COC(=O)[C@H](CCSC)NC(=O)C1=C(C=C(C=C1)NC[C@H](CS)N)C2=CC=CC=C2
Summary of the method: as §1

pictilisib = compound: CS(=O)(=O)N1CCN(Cc2cc3nc(-c4cccc5[nH]ncc45)nc(N4CCOCC4)c3s2)CC1 [pictilisib]
Summary of the method: as §1

crizotinib = compound: C[C@@H](Oc1cc(-c2cnn(C3CCNCC3)c2)cnc1N)c1c(Cl)ccc(F)c1Cl [crizotinib]
Summary of the method: as §1

[4] = compound: C[C@H](C1=CC=C(C=C1)C(=O)NC2=C3C=CNC3=NC=C2)N
Summary of the method: as §1

duvelisib = compound: C[C@H](Nc1ncnc2nc[nH]c12)c1cc2cccc(Cl)c2c(=O)n1-c1ccccc1 [duvelisib]
Summary of the method: as §1

gandotinib = compound: Cc1cc(Nc2cc(CN3CCOCC3)c3nc(C)c(Cc4ccc(Cl)cc4F)n3n2)n[nH]1 [gandotinib]
Summary of the method: as §1

tozasertib = compound: Cc1cc(Nc2cc(N3CCN(C)CC3)nc(Sc3ccc(NC(=O)C4CC4)cc3)n2)n[nH]1 [tozasertib]
Summary of the method: as §1

doramapimod = compound: Cc1ccc(-n2nc(C(C)(C)C)cc2NC(=O)Nc2ccc(OCCN3CCOCC3)c3ccccc23)cc1 [doramapimod]
Summary of the method: as §1

bafetinib = compound: Cc1ccc(NC(=O)c2ccc(CN3CC[C@H](N(C)C)C3)c(C(F)(F)F)c2)cc1Nc1nccc(-c2cncnc2)n1 [bafetinib]
Summary of the method: as §1

[5] = compound: Cc1cccc(CC(=O)N2CCc3c2ccc(-c2cn(C)c4ncnc(N)c24)c3F)n1
Summary of the method: as §1

[6] = compound: COc1cc2nc(-c3cc(F)ccc3O)nc(N[C@@H]3CNC[C@H]3C(C)(C)O)c2cc1OC
Summary of the method: as §1

lapatinib = compound: CS(=O)(=O)CCNCc1ccc(-c2ccc3ncnc(Nc4ccc(OCc5cccc(F)c5)c(Cl)c4)c3c2)o1 [lapatinib]
Summary of the method: as §1

defactinib = compound: CNC(=O)c1ccc(Nc2ncc(C(F)(F)F)c(NCc3nccnc3N(C)S(C)(=O)=O)n2)cc1 [defactinib]
Summary of the method: as §1

alisertib = compound: COc1cc(Nc2ncc3c(n2)-c2ccc(Cl)cc2C(c2c(F)cccc2OC)=NC3)ccc1C(=O)O [alisertib]
Summary of the method: as §1

gefitinib = compound: COc1cc2ncnc(Nc3ccc(F)c(Cl)c3)c2cc1OCCCN1CCOCC1 [gefitinib]
Summary of the method: as §1

Chain of UniProt P53778 (P53778 whole entry, looked up): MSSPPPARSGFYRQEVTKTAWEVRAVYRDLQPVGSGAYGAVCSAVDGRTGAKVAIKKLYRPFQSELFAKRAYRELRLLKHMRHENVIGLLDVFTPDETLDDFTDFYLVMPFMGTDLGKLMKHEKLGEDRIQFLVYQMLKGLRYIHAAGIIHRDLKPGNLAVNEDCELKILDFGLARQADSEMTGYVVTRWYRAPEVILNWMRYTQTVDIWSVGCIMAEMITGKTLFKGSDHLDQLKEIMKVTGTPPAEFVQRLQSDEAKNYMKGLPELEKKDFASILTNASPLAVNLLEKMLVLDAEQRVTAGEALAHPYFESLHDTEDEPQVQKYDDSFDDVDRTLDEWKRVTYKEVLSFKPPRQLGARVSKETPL
Chain of UniProt Q9UBG0 (Q9UBG0 whole entry, looked up): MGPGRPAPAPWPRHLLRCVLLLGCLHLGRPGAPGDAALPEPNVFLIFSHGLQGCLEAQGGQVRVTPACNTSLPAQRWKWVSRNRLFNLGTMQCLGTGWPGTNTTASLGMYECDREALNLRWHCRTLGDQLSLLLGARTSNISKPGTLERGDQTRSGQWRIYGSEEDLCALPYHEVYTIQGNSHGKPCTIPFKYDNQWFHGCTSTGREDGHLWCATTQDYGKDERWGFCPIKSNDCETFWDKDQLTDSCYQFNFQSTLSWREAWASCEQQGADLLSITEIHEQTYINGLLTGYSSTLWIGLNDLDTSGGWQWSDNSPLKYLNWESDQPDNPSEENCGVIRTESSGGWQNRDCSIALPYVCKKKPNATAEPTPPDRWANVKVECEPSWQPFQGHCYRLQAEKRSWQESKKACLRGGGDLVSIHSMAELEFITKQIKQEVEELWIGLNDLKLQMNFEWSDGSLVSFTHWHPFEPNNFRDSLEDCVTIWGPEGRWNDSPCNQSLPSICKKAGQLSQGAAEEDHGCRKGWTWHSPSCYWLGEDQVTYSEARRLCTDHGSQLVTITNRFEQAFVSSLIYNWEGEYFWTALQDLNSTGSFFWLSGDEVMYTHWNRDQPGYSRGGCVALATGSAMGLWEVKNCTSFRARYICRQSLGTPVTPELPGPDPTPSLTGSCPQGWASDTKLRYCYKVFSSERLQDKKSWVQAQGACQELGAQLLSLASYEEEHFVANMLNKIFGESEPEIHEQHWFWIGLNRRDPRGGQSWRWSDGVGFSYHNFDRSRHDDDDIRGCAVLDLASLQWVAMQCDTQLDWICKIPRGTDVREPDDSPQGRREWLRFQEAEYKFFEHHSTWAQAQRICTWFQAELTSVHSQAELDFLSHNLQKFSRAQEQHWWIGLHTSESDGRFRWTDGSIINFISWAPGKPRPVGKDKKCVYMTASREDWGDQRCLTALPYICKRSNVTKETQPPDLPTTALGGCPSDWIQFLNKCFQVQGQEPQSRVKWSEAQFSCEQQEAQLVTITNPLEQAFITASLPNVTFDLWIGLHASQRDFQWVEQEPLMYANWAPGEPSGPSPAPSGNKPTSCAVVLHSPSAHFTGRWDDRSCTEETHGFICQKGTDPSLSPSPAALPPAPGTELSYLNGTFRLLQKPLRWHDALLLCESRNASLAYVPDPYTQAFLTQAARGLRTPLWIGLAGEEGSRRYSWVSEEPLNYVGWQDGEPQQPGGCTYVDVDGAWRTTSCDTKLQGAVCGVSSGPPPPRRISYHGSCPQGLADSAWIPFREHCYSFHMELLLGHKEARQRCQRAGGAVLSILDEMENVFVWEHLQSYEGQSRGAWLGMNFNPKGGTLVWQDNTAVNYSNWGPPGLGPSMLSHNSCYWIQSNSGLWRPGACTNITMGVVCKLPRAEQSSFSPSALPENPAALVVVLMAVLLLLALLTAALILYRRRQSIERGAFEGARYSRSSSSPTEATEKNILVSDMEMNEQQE
Chain of UniProt Q08380 (Q08380 whole entry, looked up): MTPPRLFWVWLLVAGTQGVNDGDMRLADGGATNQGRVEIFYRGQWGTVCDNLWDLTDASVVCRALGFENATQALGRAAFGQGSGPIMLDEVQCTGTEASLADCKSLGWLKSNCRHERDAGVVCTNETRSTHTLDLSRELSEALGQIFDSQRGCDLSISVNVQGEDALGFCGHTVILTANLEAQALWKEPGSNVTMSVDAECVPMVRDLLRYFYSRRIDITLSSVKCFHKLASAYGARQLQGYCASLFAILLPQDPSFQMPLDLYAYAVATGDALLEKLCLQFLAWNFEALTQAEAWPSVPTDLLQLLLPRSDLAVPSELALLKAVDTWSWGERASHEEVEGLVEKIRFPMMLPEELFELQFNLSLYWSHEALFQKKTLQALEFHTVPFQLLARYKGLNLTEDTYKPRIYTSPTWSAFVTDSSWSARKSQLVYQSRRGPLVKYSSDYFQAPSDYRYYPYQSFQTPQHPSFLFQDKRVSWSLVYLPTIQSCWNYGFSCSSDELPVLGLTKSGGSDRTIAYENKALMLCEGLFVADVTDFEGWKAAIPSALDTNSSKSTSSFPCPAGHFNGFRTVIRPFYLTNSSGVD
Chain of UniProt Q8N5J2 (Q8N5J2 whole entry, looked up): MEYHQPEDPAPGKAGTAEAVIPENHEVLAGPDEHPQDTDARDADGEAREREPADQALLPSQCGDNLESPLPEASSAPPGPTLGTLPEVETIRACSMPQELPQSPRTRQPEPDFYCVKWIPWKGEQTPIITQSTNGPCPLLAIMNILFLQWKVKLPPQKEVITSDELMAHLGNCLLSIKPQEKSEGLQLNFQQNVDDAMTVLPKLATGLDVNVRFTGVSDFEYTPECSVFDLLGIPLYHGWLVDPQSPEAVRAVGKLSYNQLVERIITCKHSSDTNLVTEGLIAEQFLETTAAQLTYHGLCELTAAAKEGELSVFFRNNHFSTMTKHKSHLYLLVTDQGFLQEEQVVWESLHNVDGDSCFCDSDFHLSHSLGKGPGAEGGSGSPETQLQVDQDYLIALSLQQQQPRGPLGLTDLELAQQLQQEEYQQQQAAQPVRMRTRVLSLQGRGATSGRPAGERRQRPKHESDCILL
Chain of UniProt Q6ZRQ5 (Q6ZRQ5 whole entry, looked up): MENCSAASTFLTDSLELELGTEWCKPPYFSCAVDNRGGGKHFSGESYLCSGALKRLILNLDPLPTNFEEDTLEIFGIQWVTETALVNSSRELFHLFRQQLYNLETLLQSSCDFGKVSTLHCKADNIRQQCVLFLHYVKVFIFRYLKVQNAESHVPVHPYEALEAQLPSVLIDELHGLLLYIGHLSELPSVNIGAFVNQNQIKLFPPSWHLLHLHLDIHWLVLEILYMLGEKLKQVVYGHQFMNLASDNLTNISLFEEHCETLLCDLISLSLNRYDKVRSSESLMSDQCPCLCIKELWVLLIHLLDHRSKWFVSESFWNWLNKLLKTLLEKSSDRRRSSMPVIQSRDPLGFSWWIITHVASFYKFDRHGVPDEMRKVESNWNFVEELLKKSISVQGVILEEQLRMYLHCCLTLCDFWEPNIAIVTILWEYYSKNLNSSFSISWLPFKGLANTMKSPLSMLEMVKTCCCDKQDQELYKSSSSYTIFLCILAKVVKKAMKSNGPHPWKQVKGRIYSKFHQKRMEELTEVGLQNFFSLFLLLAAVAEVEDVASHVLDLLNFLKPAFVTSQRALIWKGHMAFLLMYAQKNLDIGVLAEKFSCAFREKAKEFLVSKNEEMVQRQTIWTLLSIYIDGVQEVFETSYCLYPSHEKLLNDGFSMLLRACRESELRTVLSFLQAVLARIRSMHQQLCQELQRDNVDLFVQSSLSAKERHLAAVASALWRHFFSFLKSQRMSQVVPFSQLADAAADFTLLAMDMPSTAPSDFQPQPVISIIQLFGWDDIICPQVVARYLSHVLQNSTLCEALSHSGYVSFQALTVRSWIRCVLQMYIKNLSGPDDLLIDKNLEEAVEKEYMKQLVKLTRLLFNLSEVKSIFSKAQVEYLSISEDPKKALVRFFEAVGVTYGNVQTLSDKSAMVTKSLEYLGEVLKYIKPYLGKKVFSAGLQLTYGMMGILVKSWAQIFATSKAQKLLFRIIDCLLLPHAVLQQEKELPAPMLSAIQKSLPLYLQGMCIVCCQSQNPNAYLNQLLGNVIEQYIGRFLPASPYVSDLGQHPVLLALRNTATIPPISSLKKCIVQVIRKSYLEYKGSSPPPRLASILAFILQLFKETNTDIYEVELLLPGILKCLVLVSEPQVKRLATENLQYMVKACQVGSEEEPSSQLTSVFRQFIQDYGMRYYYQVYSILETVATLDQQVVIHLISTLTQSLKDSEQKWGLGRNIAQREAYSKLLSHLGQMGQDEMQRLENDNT
Chain of UniProt A1L020 (A1L020 whole entry, looked up): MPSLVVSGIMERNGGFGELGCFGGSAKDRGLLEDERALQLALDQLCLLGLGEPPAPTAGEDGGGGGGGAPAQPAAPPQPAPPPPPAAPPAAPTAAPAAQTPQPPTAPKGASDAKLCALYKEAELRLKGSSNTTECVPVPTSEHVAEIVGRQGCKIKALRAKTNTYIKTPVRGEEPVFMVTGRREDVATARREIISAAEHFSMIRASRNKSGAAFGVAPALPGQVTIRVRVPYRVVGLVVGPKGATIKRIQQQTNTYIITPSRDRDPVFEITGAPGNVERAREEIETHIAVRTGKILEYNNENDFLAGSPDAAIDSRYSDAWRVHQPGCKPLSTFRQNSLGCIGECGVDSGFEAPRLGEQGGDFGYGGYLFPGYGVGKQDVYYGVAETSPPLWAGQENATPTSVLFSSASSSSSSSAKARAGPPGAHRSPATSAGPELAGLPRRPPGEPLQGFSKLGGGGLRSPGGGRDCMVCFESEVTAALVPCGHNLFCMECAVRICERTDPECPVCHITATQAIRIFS
Chain of UniProt Q16553 (Q16553 whole entry, looked up): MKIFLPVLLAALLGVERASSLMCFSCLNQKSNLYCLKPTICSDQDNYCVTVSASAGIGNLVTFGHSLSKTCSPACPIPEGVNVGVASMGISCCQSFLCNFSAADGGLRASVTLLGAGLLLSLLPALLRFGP
Chain of UniProt Q9H204 (Q9H204 whole entry, looked up): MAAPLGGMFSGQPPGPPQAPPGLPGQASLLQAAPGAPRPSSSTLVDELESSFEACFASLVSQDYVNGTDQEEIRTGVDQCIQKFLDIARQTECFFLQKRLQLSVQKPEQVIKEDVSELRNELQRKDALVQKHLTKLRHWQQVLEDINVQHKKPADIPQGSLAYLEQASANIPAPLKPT

| Target | log2 fold change (alvocidib) | log2 fold change (Tubastatin A) | log2 fold change [1] | log2 fold change [2] | log2 fold change (encorafenib) | log2 fold change [3] | log2 fold change (pictilisib) | log2 fold change (crizotinib) | log2 fold change [4] | log2 fold change (duvelisib) | log2 fold change (gandotinib) | log2 fold change (tozasertib) | log2 fold change (doramapimod) | log2 fold change (bafetinib) | log2 fold change [5] | log2 fold change [6] | log2 fold change (lapatinib) | log2 fold change (defactinib) | log2 fold change (alisertib) | log2 fold change (gefitinib) |
| --- | --- | --- | --- | --- | --- | --- | --- | --- | --- | --- | --- | --- | --- | --- | --- | --- | --- | --- | --- | --- |
| MEGF8 (UniProt Q7Z7M0) | 0.03 | 0.156 | 0.058 | -0.051 | -0.01 | 0.131 | -0.015 | 0.113 | -0.077 | -0.167 | -0.101 | 0.02 | -0.028 | 0.068 | -0.011 | – | – | – | – | – |
| MAPK7 (UniProt Q13164) | 0.069 | – | 0.002 | – | -0.03 | -0.114 | – | 0.246 | -0.083 | – | 0.161 | -0.029 | 0.01 | – | -0.099 | 0.157 | -0.145 | – | – | – |
| MCMBP isoform 2 (UniProt Q9BTE3) | – | -0.142 | 0.102 | 0.199 | -0.015 | 0.124 | -0.179 | 0.14 | – | -0.03 | – | 0.013 | -0.092 | 0.235 | – | -0.091 | 0.154 | 0.089 | 0.067 | -0.082 |
| MRPL22 (UniProt Q9NWU5) | 0.018 | -0.033 | 0.036 | – | – | – | – | -0.047 | -0.038 | – | -0.018 | – | 0.016 | – | 0.05 | -0.052 | -0.023 | – | -0.003 | -0.051 |
| MAPK12 (UniProt P53778) | – | 0.022 | 0.025 | 0.054 | -0.001 | 0.035 | 0.059 | – | 0.868 (active) | -0.061 | -0.15 | 0.248 | – | 0 | -0.163 | – | – | -0.077 | -0.114 | -0.057 |
| MRC2 (UniProt Q9UBG0) | 0.04 | – | -0.062 | 0.05 | 0.031 | -0.301 | – | -0.3 | -0.192 | -0.49 | 0.075 | 0.063 | 0.035 | – | -0.184 | – | – | – | -0.075 | 0.046 |
| KLHL12 isoform 2 (UniProt Q53G59) | – | -0.156 | -0.051 | -0.02 | – | – | 0.048 | 0.016 | – | 0.084 | – | – | 0.003 | -0.131 | – | 0.086 | 0.023 | -0.025 | 0.023 | -0.048 |
| MAP3K4 isoform 2 (UniProt Q9Y6R4) | – | – | – | – | – | – | – | 0.044 | – | – | – | – | -0.007 | – | – | – | – | – | – | – |
| MEX3A (UniProt A1L020) | – | 0.037 | – | 0.037 | – | – | – | – | – | 0.196 | – | – | – | – | – | – | – | -0.068 | -0.097 | 0.207 |
| KMT2B (UniProt Q9UMN6) | – | – | -0.083 | 0.246 | 0.127 | -0.008 | – | 0.073 | – | -0.034 | – | 0.073 | -0.033 | – | – | – | – | – | – | – |
| KRIT1 (UniProt O00522) | – | -0.034 | 0.089 | 0.102 | 0.118 | 0.123 | -0.058 | -0.07 | – | -0.001 | – | -0.043 | 0.016 | -0.041 | – | -0.055 | -0.115 | 0.045 | 0.038 | 0.029 |
| MMS22L (UniProt Q6ZRQ5) | 0.068 | – | -0.011 | -0.03 | -0.007 | 0.017 | -0.034 | 0.113 | 0.065 | -0.106 | -0.169 | 0.087 | -0.018 | -0.152 | -0.029 | 0.055 | -0.101 | 0.06 | -0.004 | 0.035 |
| MAP3K6 (UniProt O95382) | – | – | – | – | 0.167 | -0.031 | – | – | – | – | – | -0.061 | – | – | – | – | – | -0.096 | 0.026 | -0.022 |
| LY6E (UniProt Q16553) | -0.726 | – | – | – | 0.03 | -0.005 | 0.071 | – | -1.51 (active) | – | 0.412 | 0.079 | – | -0.2 | 0.588 | 0.016 | -0.026 | -0.024 | 0.029 | -0.013 |
| KIF18B (UniProt Q86Y91) | – | – | – | -0.067 | -0.159 | -0.04 | – | -0.008 | – | 0.068 | – | -0.161 | 0.077 | – | – | 0.046 | -0.024 | – | – | – |
| MINDY1 isoform 3 (UniProt Q8N5J2) | – | 0.093 | -0.031 | -0.054 | 0.03 | -0.053 | 0 | -0.045 | – | 0.051 | – | -0.036 | 0.051 | -0.11 | – | 0.103 | -0.002 | 0.021 | 0.001 | 0.134 |
| LGALS3BP (UniProt Q08380) | -0.187 | – | -0.234 | -0.571 (active) | 0.023 | 0.082 | – | 0.204 | 0.035 | -0.149 | 0.197 | 0.115 | -0.087 | – | 0.53 | 0.092 | -0.239 | -0.133 | -0.074 | 0.019 |
| MAPK3 (UniProt H0YEX6) | – | – | – | – | – | – | – | – | – | – | – | – | – | – | – | – | – | – | -0.128 | -0.016 |
| MED28 (UniProt Q9H204) | -0.292 | 0.05 | 0.14 | 0.081 | – | – | – | 0.021 | -0.039 | -0.034 | 0.394 (active) | – | -0.012 | – | -0.038 | -0.024 | 0.132 | – | 0.011 | -0.217 |
| MAPKAP1 (UniProt Q9BPZ7) | – | -0.125 | -0.119 | 0.081 | -0.051 | 0.036 | – | 0.02 | – | -0.192 | – | 0.113 | -0.029 | – | – | – | – | – | -0.094 | 0.07 |
| KIF2A isoform 2 (UniProt O00139) | 0.153 | – | – | – | – | – | – | – | 0.192 | – | -0.059 | – | – | – | -0.059 | – | – | – | – | – |
| LRP1 (UniProt Q07954) | – | – | – | – | -0.091 | 0.043 | – | -0.488 | – | – | – | 0.239 | 0.022 | – | – | 0.034 | -0.047 | -0.108 | – | – |
| LSM11 (UniProt P83369) | 0.134 | – | -0.15 | 0.009 | 0.082 | 0.041 | – | 0.025 | -0.123 | 0.009 | 0.039 | 0.011 | 0.123 | – | -0.394 | – | – | -0.119 | – | – |
